Assay results as given in PubChem BioAssay AID1159580 (chemical genetic matrix, 2015).
Screen size: about 5,500 compounds; about 2,000 (36%) were called active. Not shown: some 18% with an inconclusive outcome. This is one part of the list. Values without a mark were called inactive. Rule as the data show it: active = normalized growth mostly below about 0.91 (no sharp cut-off); inconclusive = no clear call, values can overlap the other calls; inactive = mostly above about 0.92.

Assay: chemical genetic growth profiling, strain panel (AID 1159580);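 also: tested at 20 µM; growth read once vehicle control cultures reached saturation at 30 °C; 1 = growth at the plate median or of vehicle wells; lower values mean less growth of the strain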
Settings: growth OD

For `N#CC1COc2ccccc2O1` (centres undefined), the normalized growth (S. cerevisiae deletion strains, locus YAL013W, strain DEP1, stronger effect = lower value) was 1.01, the normalized growth (S. cerevisiae deletion strains, locus YBR229C, strain ROT2, stronger effect = lower value) was 0.993 and the normalized growth (S. cerevisiae deletion strains, locus YDL101C, strain DUN1, stronger effect = lower value) was 1.01. The normalized growth (S. cerevisiae deletion strains, locus YDR150W, strain NUM1, stronger effect = lower value) was 1.03, the normalized growth (S. cerevisiae deletion strains, locus YEL061C, strain CIN8, stronger effect = lower value) was 1.01 and the normalized growth (S. cerevisiae deletion strains, locus YGR078C, strain PAC10, stronger effect = lower value) was 0.999. It also gave a normalized growth (S. cerevisiae deletion strains, locus YGR229C, strain SMI1, stronger effect = lower value) of 0.999, a normalized growth (S. cerevisiae deletion strains, locus YHR030C, strain SLT2, stronger effect = lower value) of 1.03 and a normalized growth (S. cerevisiae deletion strains, locus YHR087W, strain rtc3, stronger effect = lower value) of 0.989. It also gave a normalized growth (S. cerevisiae deletion strains, locus YJR043C, strain POL32, stronger effect = lower value) of 1.03, a normalized growth (S. cerevisiae deletion strains, locus YJR075W, strain HOC1, stronger effect = lower value) of 0.973 and a normalized growth (S. cerevisiae deletion strains, locus YKL190W, strain CNB1, stronger effect = lower value) of 1.02. It also gave a normalized growth (S. cerevisiae deletion strains, locus YLR039C, strain RIC1, stronger effect = lower value) of 1, a normalized growth (S. cerevisiae deletion strains, locus YLR058C, strain SHM2 (second series), stronger effect = lower value) of 0.994 and a normalized growth (S. cerevisiae deletion strains, locus YLR085C, strain ARP6, stronger effect = lower value) of 1.01. It also gave a normalized growth (S. cerevisiae deletion strains, locus YLR262C, strain YPT6, stronger effect = lower value) of 0.997, a normalized growth (S. cerevisiae deletion strains, locus YML094W, strain GIM5, stronger effect = lower value) of 1.01 and a normalized growth (S. cerevisiae deletion strains, locus YMR219W, strain ESC1, stronger effect = lower value) of 0.999. For the same molecule, the normalized growth (S. cerevisiae deletion strains, locus YMR263W, strain SAP30, stronger effect = lower value) was 1.03, the normalized growth (S. cerevisiae deletion strains, locus YMR307W, strain GAS1, stronger effect = lower value) was 1.1 and the normalized growth (S. cerevisiae deletion strains, locus YNL153C, strain GIM3, stronger effect = lower value) was 0.996. The normalized growth (S. cerevisiae deletion strains, locus YNL298W, strain CLA4 (second series), stronger effect = lower value) was 1.04, the normalized growth (S. cerevisiae deletion strains, locus YNL322C, strain KRE1, stronger effect = lower value) was 0.984 and the normalized growth (S. cerevisiae deletion strains, locus YNR030W, strain Alg12, stronger effect = lower value) was 1.01. For the same molecule, the normalized growth (S. cerevisiae deletion strains, locus YPL055C, strain LGE1, stronger effect = lower value) was 1.13, the normalized growth (S. cerevisiae deletion strains, locus YPL241C, strain CIN2, stronger effect = lower value) was 0.998 and the normalized growth (S. cerevisiae deletion strains, locus YPR135W, strain CTF4, stronger effect = lower value) was 1.04. The normalized growth (S. cerevisiae strains, strain wild type, stronger effect = lower value) was 1.01.

With `S=c1ccss1` the normalized growth (S. cerevisiae deletion strains, locus YAL021C, strain ccr4, stronger effect = lower value) was 0.679 (active), the normalized growth (S. cerevisiae deletion strains, locus YAL026C, strain drs2, stronger effect = lower value) was 0.779 (active) and the normalized growth (S. cerevisiae deletion strains, locus YAL030W, strain snc1, stronger effect = lower value) was 0.997. For the same molecule, the normalized growth (S. cerevisiae deletion strains, locus YBL061C, strain skt5, stronger effect = lower value) was 0.989, the normalized growth (S. cerevisiae deletion strains, locus YBR009C, strain hhf1, stronger effect = lower value) was 0.915 and the normalized growth (S. cerevisiae deletion strains, locus YBR023C, strain chs3, stronger effect = lower value) was 0.972. For the same molecule, the normalized growth (S. cerevisiae deletion strains, locus YBR171W, strain sec66, stronger effect = lower value) was 0.994, the normalized growth (S. cerevisiae deletion strains, locus YBR231C, strain swc5, stronger effect = lower value) was 0.895 (active) and the normalized growth (S. cerevisiae deletion strains, locus YBR279W, strain paf1, stronger effect = lower value) was 0.948. The normalized growth (S. cerevisiae deletion strains, locus YCL011C, strain gbp2, stronger effect = lower value) was 0.916, the normalized growth (S. cerevisiae deletion strains, locus YCL016C, strain dcc1, stronger effect = lower value) was 0.977 and the normalized growth (S. cerevisiae deletion strains, locus YCL069W, strain vba3, stronger effect = lower value) was 1. The normalized growth (S. cerevisiae deletion strains, locus YCR088W, strain abp1, stronger effect = lower value) was 1, the normalized growth (S. cerevisiae deletion strains, locus YDL005C, strain med2, stronger effect = lower value) was 0.987 and the normalized growth (S. cerevisiae deletion strains, locus YDL040C, strain nat1, stronger effect = lower value) was 0.985. The normalized growth (S. cerevisiae deletion strains, locus YDR001C, strain nth1, stronger effect = lower value) was 1, the normalized growth (S. cerevisiae deletion strains, locus YDR069C, strain doa4, stronger effect = lower value) was 0.835 (active) and the normalized growth (S. cerevisiae deletion strains, locus YDR137W, strain rgp1, stronger effect = lower value) was 0.805 (active). For the same molecule, the normalized growth (S. cerevisiae deletion strains, locus YDR159W, strain sac3, stronger effect = lower value) was 1.06, the normalized growth (S. cerevisiae deletion strains, locus YDR195W, strain ref2) was 1.1 and the normalized growth (S. cerevisiae deletion strains, locus YDR297W, strain sur2, stronger effect = lower value) was 0.993. It also gave a normalized growth (S. cerevisiae deletion strains, locus YDR334W, strain swr1, stronger effect = lower value) of 0.931, a normalized growth (S. cerevisiae deletion strains, locus YDR335W, strain msn5, stronger effect = lower value) of 0.992 and a normalized growth (S. cerevisiae deletion strains, locus YDR392W, strain spt3, stronger effect = lower value) of 1.02. It also gave a normalized growth (S. cerevisiae deletion strains, locus YEL003W, strain gim4, stronger effect = lower value) of 1.01, a normalized growth (S. cerevisiae deletion strains, locus YEL037C, strain rad23, stronger effect = lower value) of 0.984 and a normalized growth (S. cerevisiae deletion strains, locus YEL061C, strain CIN8 (second series), stronger effect = lower value) of 1.01. It also gave a normalized growth (S. cerevisiae deletion strains, locus YER015W, strain faa2, stronger effect = lower value) of 0.984, a normalized growth (S. cerevisiae deletion strains, locus YER016W, strain bim1, stronger effect = lower value) of 0.984 and a normalized growth (S. cerevisiae deletion strains, locus YER111C, strain swi4, stronger effect = lower value) of 1.01. The normalized growth (S. cerevisiae deletion strains, locus YER155C, strain BEM2 (second series), stronger effect = lower value) was 0.979, the normalized growth (S. cerevisiae deletion strains, locus YFR010W, strain ubp6, stronger effect = lower value) was 0.839 (active) and the normalized growth (S. cerevisiae deletion strains, locus YGL167C, strain pmr1, stronger effect = lower value) was 1. For the same molecule, the normalized growth (S. cerevisiae deletion strains, locus YGL173C, strain kem1, stronger effect = lower value) was 0.926, the normalized growth (S. cerevisiae deletion strains, locus YGL227W, strain vid30, stronger effect = lower value) was 1.01 and the normalized growth (S. cerevisiae deletion strains, locus YGL240W, strain doc1, stronger effect = lower value) was 0.96. For the same molecule, the normalized growth (S. cerevisiae deletion strains, locus YGL253W, strain hxk2, stronger effect = lower value) was 0.818 (active), the normalized growth (S. cerevisiae deletion strains, locus YHR013C, strain ard1, stronger effect = lower value) was 0.77 (active) and the normalized growth (S. cerevisiae deletion strains, locus YHR027C, strain rpn1, stronger effect = lower value) was 0.943. For the same molecule, the normalized growth (S. cerevisiae deletion strains, locus YHR142W, strain chs7, stronger effect = lower value) was 0.94, the normalized growth (S. cerevisiae deletion strains, locus YJL092W, strain hpr5, stronger effect = lower value) was 0.991 and the normalized growth (S. cerevisiae deletion strains, locus YJL095W, strain BCK1 (second series), stronger effect = lower value) was 0.99. The normalized growth (S. cerevisiae deletion strains, locus YJL115W, strain asf1, stronger effect = lower value) was 0.994, the normalized growth (S. cerevisiae deletion strains, locus YJL129C, strain trk1, stronger effect = lower value) was 0.927 and the normalized growth (S. cerevisiae deletion strains, locus YJL154C, strain vps35, stronger effect = lower value) was 0.997. It also gave a normalized growth (S. cerevisiae deletion strains, locus YJL164C, strain tpk1, stronger effect = lower value) of 0.956, a normalized growth (S. cerevisiae deletion strains, locus YJL166W, strain qcr8, stronger effect = lower value) of 0.914 and a normalized growth (S. cerevisiae deletion strains, locus YJL187C, strain SWE1, stronger effect = lower value) of 0.965. It also gave a normalized growth (S. cerevisiae deletion strains, locus YKL160W, strain elf1, stronger effect = lower value) of 0.947, a normalized growth (S. cerevisiae deletion strains, locus YKR026C, strain gcn3, stronger effect = lower value) of 0.993 and a normalized growth (S. cerevisiae deletion strains, locus YKR091W, strain srl3, stronger effect = lower value) of 0.992. For the same molecule, the normalized growth (S. cerevisiae deletion strains, locus YLL001W, strain dnm1, stronger effect = lower value) was 0.939, the normalized growth (S. cerevisiae deletion strains, locus YLL026W, stronger effect = lower value) was 0.967 and the normalized growth (S. cerevisiae deletion strains, locus YLL041C, strain sdh2, stronger effect = lower value) was 1. It also gave a normalized growth (S. cerevisiae deletion strains, locus YLR027C, strain aat2, stronger effect = lower value) of 0.943, a normalized growth (S. cerevisiae deletion strains, locus YLR221C, strain rsa3, stronger effect = lower value) of 0.924 and a normalized growth (S. cerevisiae deletion strains, locus YLR258W, strain gsy2, stronger effect = lower value) of 0.965. For the same molecule, the normalized growth (S. cerevisiae deletion strains, locus YLR262C, strain YPT6 (second series), stronger effect = lower value) was 0.866, the normalized growth (S. cerevisiae deletion strains, locus YLR320W, strain mms22, stronger effect = lower value) was 0.939 and the normalized growth (S. cerevisiae deletion strains, locus YLR342W, strain FKS1, stronger effect = lower value) was 0.973. The normalized growth (S. cerevisiae deletion strains, locus YLR357W, strain rsc2, stronger effect = lower value) was 0.807 (active), the normalized growth (S. cerevisiae deletion strains, locus YLR370C, strain arc18, stronger effect = lower value) was 0.929 and the normalized growth (S. cerevisiae deletion strains, locus YLR384C, strain iki3, stronger effect = lower value) was 0.996. For the same molecule, the normalized growth (S. cerevisiae deletion strains, locus YML120C, strain ndi1, stronger effect = lower value) was 1.02, the normalized growth (S. cerevisiae deletion strains, locus YMR058W, strain fet3, stronger effect = lower value) was 0.962 and the normalized growth (S. cerevisiae deletion strains, locus YMR125W, strain sto1, stronger effect = lower value) was 1.04. It also gave a normalized growth (S. cerevisiae deletion strains, locus YMR129W, stronger effect = lower value) of 0.984, a normalized growth (S. cerevisiae deletion strains, locus YMR205C, strain PFK2, stronger effect = lower value) of 0.935 and a normalized growth (S. cerevisiae deletion strains, locus YMR231W, strain pep5, stronger effect = lower value) of 0.995. For the same molecule, the normalized growth (S. cerevisiae deletion strains, locus YNL071W, strain lat1, stronger effect = lower value) was 0.922, the normalized growth (S. cerevisiae deletion strains, locus YNL209W, strain ssb2, stronger effect = lower value) was 0.981 and the normalized growth (S. cerevisiae deletion strains, locus YNL248C, strain rpa49, stronger effect = lower value) was 1.01. The normalized growth (S. cerevisiae deletion strains, locus YNL322C, strain KRE1 (second series), stronger effect = lower value) was 0.99, the normalized growth (S. cerevisiae deletion strains, locus YNR049C, strain mso1, stronger effect = lower value) was 1 and the normalized growth (S. cerevisiae deletion strains, locus YOR001W, strain rrp6, stronger effect = lower value) was 0.98. The normalized growth (S. cerevisiae deletion strains, locus YOR070C, strain gyp1, stronger effect = lower value) was 0.911 (active), the normalized growth (S. cerevisiae deletion strains, locus YOR080W, strain dia2, stronger effect = lower value) was 1 and the normalized growth (S. cerevisiae deletion strains, locus YOR083W, strain WHI5, stronger effect = lower value) was 0.857 (active). For the same molecule, the normalized growth (S. cerevisiae deletion strains, locus YOR106W, strain vam3, stronger effect = lower value) was 0.646 (active), the normalized growth (S. cerevisiae deletion strains, locus YOR265W, strain rbl2, stronger effect = lower value) was 0.992 and the normalized growth (S. cerevisiae deletion strains, locus YOR270C, strain vph1, stronger effect = lower value) was 0.423 (active). For the same molecule, the normalized growth (S. cerevisiae deletion strains, locus YOR290C, strain snf2, stronger effect = lower value) was 0.866, the normalized growth (S. cerevisiae deletion strains, locus YPL051W, strain arl3, stronger effect = lower value) was 0.904 (active) and the normalized growth (S. cerevisiae deletion strains, locus YPL078C, strain atp4, stronger effect = lower value) was 0.872 (active). It also gave a normalized growth (S. cerevisiae deletion strains, locus YPL106C, strain sse1, stronger effect = lower value) of 0.958 and a normalized growth (S. cerevisiae deletion strains, locus YPL240C, strain hsp82, stronger effect = lower value) of 0.986.
